Data: PubChem BioAssay (Tox21)
Several values for one entry are separate records, joined by “and”; a condition that tells them apart may be missing. Equal values may be shown once. Records with an inconclusive call do not appear. Activity calls are given as the source filed them. Calls come from the whole dose curve; as a rule, active = well fitted inhibition curve with a large enough effect in the repeat runs; inconclusive = weak or mixed curves; inactive = no such curve, though single readings can be large or run the other way.

Each compound was assayed against Cytochrome P450 1A2 (Homo sapiens) (UniProt P05177) (assay: Cytochrome P450 Family 1 Subfamily A Member 2 (CYP1A2) small molecule antagonists: luciferase reporter qHTS assay (AID 1671199; note: nearly all actives have a fitted effect of over 50% in size)). Conditions: P450-Glo CYP1A2 enzyme, luciferin luminescence, 1 h; series mostly up to 53 µM; activity change, negative = inhibition: at the top concentration.
Method in brief: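 P450-Glo CYP1A2 enzyme–proluciferin substrate mix with compound 10 min at room temperature, then NADPH regeneration 1 h at room temperature. Luciferin detection reagent added, luminescence read after 20 min; furafylline positive control.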
% is set by controls: 0 for no effect and ±100 for the full control effect; potency is the fitted concentration of half-maximal effect.

Sequence of Cytochrome P450 1A2 (Homo sapiens) (P05177 whole entry, looked up): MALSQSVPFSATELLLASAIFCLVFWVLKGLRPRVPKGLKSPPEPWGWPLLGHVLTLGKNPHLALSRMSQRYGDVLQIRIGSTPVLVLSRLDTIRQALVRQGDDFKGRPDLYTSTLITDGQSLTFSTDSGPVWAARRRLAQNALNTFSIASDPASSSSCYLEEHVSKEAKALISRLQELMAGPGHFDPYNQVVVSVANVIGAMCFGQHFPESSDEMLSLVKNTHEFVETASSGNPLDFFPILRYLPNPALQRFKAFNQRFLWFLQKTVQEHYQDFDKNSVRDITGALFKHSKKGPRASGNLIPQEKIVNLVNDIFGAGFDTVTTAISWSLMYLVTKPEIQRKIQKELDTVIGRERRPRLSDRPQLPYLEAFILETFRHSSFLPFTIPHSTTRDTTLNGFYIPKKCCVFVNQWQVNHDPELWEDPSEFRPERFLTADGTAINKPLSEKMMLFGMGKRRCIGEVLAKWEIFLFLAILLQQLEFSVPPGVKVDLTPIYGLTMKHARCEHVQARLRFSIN

| SMILES | Potency | activity change, negative = inhibition |
| --- | --- | --- |
| COC(=O)c1c(Cl)c(Cl)c(C(=O)OC)c(Cl)c1Cl | 317 nM (active) and 154 nM (active) |  |
| N=C(N)c1ccccc1 |  | -30.4% [at 115 µM] (inactive) |
| CCOC(C)(C)C |  | -15.5% [at 115 µM] (inactive) |
| C[C@H](NC(CCc1ccccc1)C(=O)O)C(=O)N1CCC[C@H]1C(=O)O (some centres not stated) |  | -9.43% (inactive) |
| CC1=CC(C)C(C=O)CC1 (configuration not stated) |  | -13.1% [at 115 µM] (inactive) |
| CCOc1ccc(C(=O)OCCN(CC)CC)cc1 | 27.5 µM (active) |  |
| NC(=O)Nc1ccccc1 |  | -23.6% [at 115 µM] (inactive) |
| CC1(C)CO[C@@H](CC(=O)O)CN1 |  | 13.6% (inactive) |
| O=c1n(CCO)c(=O)n(CCO)c(=O)n1CCO |  | -6.98% [at 115 µM] (inactive) |
| O=C(CCCN1CCC(O)(c2cccc(C(F)(F)F)c2)CC1)c1ccc(F)cc1 |  | 7.54% (inactive) |
| O=C1NC(=O)[C@@]2(CCOc3ccc(F)cc32)N1 |  | -2.49% (inactive) |
| C[N+](C)(C)CCCCCC[N+](C)(C)C | inactive |  |
| C1CN(CCOCCN2CCOCC2)CCO1 |  | -8% [at 115 µM] (inactive) |
| NCCCNCCSP(=O)(O)O |  | -21.8% [at 10.5 µM] (inactive) |
| CCCCCSCCCCC |  | -16.9% [at 115 µM] (inactive) |
| CC1(C)C(O)C(C)(C)C1O (configuration not stated) |  | -10.5% [at 115 µM] (inactive) |
| CCCN(CCC)CCc1cccc2c1CC(=O)N2 |  | 6.09% (inactive) |
| Cn1c(N)c(N=O)c(=O)n(C)c1=O |  | -5.8% [at 115 µM] (inactive) |
| CCCCCOC(=O)CCCCC |  | -14.4% [at 115 µM] (inactive) |
| CCOC(=O)c1cccc(N)c1 | 5.75 µM (active) |  |
| CN1CCCC1 |  | -9.98% [at 115 µM] (inactive) |
| CCCCCCOC(=O)CCCCC(=O)OCCCCCC |  | -31.3% [at 115 µM] (inactive) |
| O=C1OC(=O)C2CCCCC12 (configuration not stated) |  | -21.6% [at 115 µM] (inactive) |
| NC(=O)c1cn(Cc2c(F)cccc2F)nn1 |  | 10.8% (inactive) |
| O=Cc1cccc([N+](=O)[O-])c1 | 39.7 µM (active) |  |
| NC(=O)COCCN1CCN(C(c2ccccc2)c2ccc(Cl)cc2)CC1 (configuration not stated) |  | -23.5% (inactive) |
| NC(=O)c1ccc(N)cc1 |  | -12.4% [at 115 µM] (inactive) |
